Reference: PubChem BioAssay (EPA / NIEHS)
The source made the active and inactive calls. The calls were made as follows: active = hit-call score of the fitted dose curve at least 0.9, where 1 is the maximum; inactive = score below 0.9.

Tests used:
Settings in all cases: mRNA level, 48 h; actives raise or lower the signal
[1] = read-out: Cyclin D1 (CCND1), CCND1 (gene 595); experiment: LTEA_HepaRG_CCND1: Life Technologies and Expression Analysis (LTEA) Assay for Cyclin D1 (CCND1) using HepaRG (AID 2283451);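 as to AC50: TaqMan qRT-PCR transcript level normalised to ACTB GAPDH and POLR2A housekeeping genes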
Summary of the method: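 Expression change is measured by qRT-PCR in HepaRG cells after 48 h treatment across eight concentrations topping at 100 uM, with duplicate wells and DMSO (0.5%) serving as baseline for bidirectional fitting.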

[2] = read-out: catalase (CAT), CAT (gene 847); experiment: LTEA_HepaRG_CAT: Life Technologies and Expression Analysis (LTEA) Assay for catalase (CAT) using HepaRG (AID 2283452);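 as to AC50: TaqMan qRT-PCR signal normalized to ACTB GAPDH and POLR2A housekeeping genes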
Summary of the method: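 Differentiated HepaRG cells in serum-free induction medium were dosed 48 h in duplicate, eight half-log concentrations from 100 uM in 0.5% DMSO. Transcript measured by TaqMan qRT-PCR, normalised to ACTB/GAPDH/POLR2A, fitted bidirectionally against DMSO.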

[3] = read-out: Cytochrome P450 (CYP1A1), CYP1A1 (gene 1543); experiment: LTEA_HepaRG_CYP1A1: Life Technologies and Expression Analysis (LTEA) Assay for Cytochrome P450 (CYP1A1) using HepaRG (AID 2283454)
Summary of the method: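 Using HepaRG cultures with 0.5% DMSO as vehicle, eight-concentration exposures (max 100 uM) lasted 48 h. Transcript levels were measured by TaqMan qRT-PCR and normalized to ACTB, GAPDH and POLR2A.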

[4] = read-out: CFLAR gene, CFLAR (gene 8837); experiment: LTEA_HepaRG_CFLAR: Life Technologies and Expression Analysis (LTEA) Assay for CFLAR gene using HepaRG (AID 2283455)
Summary of the method: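 HepaRG cells were plated for 48 h, switched to serum-free induction medium, then exposed in duplicate for 48 h to 8 concentrations (top 100 uM, half-log steps, 0.5% DMSO). CFLAR mRNA was measured by qRT-PCR, normalized to ACTB, GAPDH and POLR2A.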

[5] = read-out: Forkhead box O1 (FOXO1), FOXO1 (gene 2308); experiment: LTEA_HepaRG_FOXO1: Life Technologies and Expression Analysis (LTEA) Assay for Forkhead box O1 (FOXO1) using HepaRG (AID 2283456)
Summary of the method: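 Differentiated human HepaRG cells in serum-free induction medium were exposed in duplicate for 48 h to eight half-log concentrations (top 100 uM, 0.5% DMSO). FOXO1 mRNA was measured by TaqMan qRT-PCR, normalised to ACTB, GAPDH and POLR2A, and fitted bidirectionally against DMSO.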

[6] = read-out: growth arrest and DNA damage 45 (GADD45A), GADD45A (gene 1647); experiment: LTEA_HepaRG_GADD45A: Life Technologies and Expression Analysis (LTEA) Assay for growth arrest and DNA damage 45 (GADD45A) using HepaRG (AID 2283458)
Summary of the method: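 Cells plated and cultured 48 h, switched to serum-free induction medium, then dosed for 48 h (100 uM top, half-log dilutions, 0.5% DMSO). RNA was isolated and transcript measured by Fluidigm qRT-PCR.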

[7] = read-out: Forkhead box O3 (FOXO3), FOXO3 (gene 2309); experiment: LTEA_HepaRG_FOXO3: Life Technologies and Expression Analysis (LTEA) Assay for Forkhead box O3 (FOXO3) using HepaRG (AID 2283459)
Summary of the method: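 Differentiated human HepaRG cells in serum-free induction medium were exposed in duplicate for 48 h to eight half-log concentrations up to 100 uM in 0.5% DMSO. FOXO3 mRNA was quantified by qRT-PCR, normalized to ACTB, GAPDH and POLR2A, with bidirectional fitting versus DMSO.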

[8] = read-out: ABC Transporter (ABCB1), ABCB1 (gene 5243); experiment: LTEA_HepaRG_ABCB1: Life Technologies and Expression Analysis (LTEA) Assay for ABC Transporter (ABCB1) using HepaRG (AID 2283460)
Summary of the method: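 Differentiated human HepaRG cells, plated 48 h then switched to serum-free induction medium, were exposed in duplicate to eight half-log concentrations up to 100 uM in 0.5% DMSO for 48 h. ABCB1 mRNA was measured by TaqMan qRT-PCR, normalized to ACTB/GAPDH/POLR2A.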

[9] = read-out: growth arrest and DNA damage 45 (GADD45B), GADD45B (gene 4616); experiment: LTEA_HepaRG_GADD45B: Life Technologies and Expression Analysis (LTEA) Assay for growth arrest and DNA damage 45 (GADD45B) using HepaRG (AID 2283461)
Summary of the method: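 Human HepaRG monolayers receive chemicals for 48 h at eight half-log concentrations, highest 100 uM, in 0.5% DMSO. Expression is measured by TaqMan qRT-PCR and normalized to ACTB, GAPDH and POLR2A.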

[10] = read-out: ABC Transporter (ABCC3), ABCC3 (gene 8714); experiment: LTEA_HepaRG_ABCC3: Life Technologies and Expression Analysis (LTEA) Assay for ABC Transporter (ABCC3) using HepaRG (AID 2283462)
Summary of the method: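 Transcriptional change of ABCC3 in HepaRG after 48 h treatment, determined by qRT-PCR normalized to endogenous controls. Concentrations spanned eight half-log steps to 100 uM in 0.5% DMSO.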

[11] = read-out: ABC Transporter (ABCB11), ABCB11 (gene 8647); experiment: LTEA_HepaRG_ABCB11: Life Technologies and Expression Analysis (LTEA) Assay for ABC Transporter (ABCB11) using HepaRG (AID 2283463)
Summary of the method: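 Differentiated human HepaRG cells were exposed for 48 h in serum-free induction medium to eight half-log concentrations up to 100 uM in 0.5% DMSO. ABCB11 mRNA was quantified by qRT-PCR, normalized to ACTB, GAPDH and POLR2A, and fitted bidirectionally versus DMSO.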

[12] = read-out: ABC Transporter (ABCC2), ABCC2 (gene 1244); experiment: LTEA_HepaRG_ABCC2: Life Technologies and Expression Analysis (LTEA) Assay for ABC Transporter (ABCC2) using HepaRG (AID 2283464)
Summary of the method: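 After plating and 48 h culture, HepaRG medium is replaced with serum-free induction medium and chemicals are added (8 concentrations, max 100 uM, 0.5% DMSO) for 48 h. Total RNA then undergoes qRT-PCR for ABCC2 with housekeeping normalization.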

[13] = read-out: Broad substrate specificity ATP-binding cassette transporter ABCG2 (Homo sapiens) (UniProt Q9UNQ0); experiment: LTEA_HepaRG_ABCG2: Life Technologies and Expression Analysis (LTEA) Assay for ABC Transporter (ABCG2) using HepaRG (AID 2283465)
Summary of the method: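 Differentiated HepaRG cells in serum-free induction medium were exposed for 48 h, in duplicate, to eight half-log concentrations up to 100 uM in 0.5% DMSO. ABCG2 mRNA was measured by TaqMan qRT-PCR, normalized to ACTB, GAPDH and POLR2A, and fitted bidirectionally versus DMSO.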

[14] = read-out: ATP-citrate lyase (ACLY), ACLY (gene 47); experiment: LTEA_HepaRG_ACLY: Life Technologies and Expression Analysis (LTEA) Assay for ATP-citrate lyase (ACLY) using HepaRG (AID 2283466)
Summary of the method: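 Differentiated human HepaRG cells in serum-free induction medium exposed 48 h, in duplicate, to eight half-log concentrations from 100 uM top in 0.5% DMSO; ACLY mRNA measured by qRT-PCR, normalized to ACTB, GAPDH, POLR2A, fitted bidirectionally versus DMSO.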

[15] = read-out: Alkaline Phosphatase, Placental (ALPP) gene, ALPP (gene 250); experiment: LTEA_HepaRG_ALPP: Life Technologies and Expression Analysis (LTEA) Assay for Alkaline Phosphatase, Placental (ALPP) gene using HepaRG (AID 2283468)
Summary of the method: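 Using human liver HepaRG cells, chemicals are tested in duplicate over 48 h at half-log concentrations topping at 100 uM; phenobarbital 1 mM serves as induction control. ALPP mRNA change by qRT-PCR, bidirectional fit against vehicle.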

[16] = read-out: Bcl-2 (BAD) gene, BAD (gene 572); experiment: LTEA_HepaRG_BAD: Life Technologies and Expression Analysis (LTEA) Assay for Bcl-2 (BAD) gene using HepaRG (AID 2283469)
Summary of the method: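 Differentiated human HepaRG cells in serum-free induction medium were exposed in duplicate for 48 h to eight concentrations (top 100 uM, half-log steps, 0.5% DMSO). BAD mRNA was quantified by qRT-PCR normalised to ACTB, GAPDH and POLR2A, with bidirectional fitting versus DMSO.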

[17] = read-out: Bcl-2 (BAX) gene, BAX (gene 581); experiment: LTEA_HepaRG_BAX: Life Technologies and Expression Analysis (LTEA) Assay for Bcl-2 (BAX) gene using HepaRG (AID 2283470)
Summary of the method: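 HepaRG (human liver), 48 h exposure, duplicate wells. 8-pt curve, half-log from 100 uM, 0.5% DMSO. BAX transcript by TaqMan qRT-PCR; ACTB/GAPDH/POLR2A normalization; gain or loss vs DMSO baseline.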

[18] = read-out: flavin-containing dimethylaniline monooxygenases 3 (FMO3), FMO3 (gene 2328); experiment: LTEA_HepaRG_FMO3: Life Technologies and Expression Analysis (LTEA) Assay for flavin-containing dimethylaniline monooxygenases 3 (FMO3) using HepaRG (AID 2283453)
Summary of the method: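 Differentiated HepaRG cells in serum-free induction medium, exposed 48 h in duplicate to 8 half-log concentrations up to 100 uM in 0.5% DMSO. FMO3 mRNA by qRT-PCR, normalized to ACTB, GAPDH, POLR2A; bidirectional fit vs DMSO.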

[19] = read-out: Peroxisomal acyl-coenzyme A oxidase 1 (ACOX1) gene, ACOX1 (gene 51); experiment: LTEA_HepaRG_ACOX1: Life Technologies and Expression Analysis (LTEA) Assay for Peroxisomal acyl-coenzyme A oxidase 1 (ACOX1) gene using HepaRG (AID 2283467)
Summary of the method: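 Differentiated human HepaRG cells were exposed in duplicate for 48 h in serum-free induction medium to eight half-log concentrations up to 100 uM in 0.5% DMSO. ACOX1 mRNA was then quantified by TaqMan qRT-PCR, normalized to ACTB, GAPDH and POLR2A.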

Measured: AC50

Broad substrate specificity ATP-binding cassette transporter ABCG2 (Homo sapiens), sequence (Q9UNQ0 whole entry, looked up): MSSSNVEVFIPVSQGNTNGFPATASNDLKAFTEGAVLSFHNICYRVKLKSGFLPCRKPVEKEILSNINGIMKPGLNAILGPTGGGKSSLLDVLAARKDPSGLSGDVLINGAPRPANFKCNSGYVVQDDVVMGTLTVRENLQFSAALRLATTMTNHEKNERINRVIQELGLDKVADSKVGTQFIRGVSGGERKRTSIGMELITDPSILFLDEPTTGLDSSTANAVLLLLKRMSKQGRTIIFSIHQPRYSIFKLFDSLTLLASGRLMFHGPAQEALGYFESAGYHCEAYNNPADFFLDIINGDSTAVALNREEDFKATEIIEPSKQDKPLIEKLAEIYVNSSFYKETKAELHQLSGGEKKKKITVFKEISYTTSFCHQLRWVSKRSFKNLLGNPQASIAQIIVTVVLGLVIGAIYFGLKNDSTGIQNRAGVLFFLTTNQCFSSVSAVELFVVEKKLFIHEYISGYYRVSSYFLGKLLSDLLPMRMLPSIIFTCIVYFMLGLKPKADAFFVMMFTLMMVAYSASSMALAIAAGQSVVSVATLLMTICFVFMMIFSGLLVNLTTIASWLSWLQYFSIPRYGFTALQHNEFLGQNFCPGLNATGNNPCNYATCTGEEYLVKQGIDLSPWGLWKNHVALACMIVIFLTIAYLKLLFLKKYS

CN(C)CCCN1c2ccccc2Sc2ccc(Cl)cc21
inactive: [6] | [7] | [8] | [10] | [13] | [14] | [16] | [17]
active: [1] 50 µM | [2] 50 µM | [3] 27.1 µM | [4] 71.3 µM | [5] 79.2 µM | [9] 89.7 µM | [11] 24.7 µM | [12] 89.6 µM | [15] 11.8 µM

NC(=Nc1ccccc1)Nc1ccccc1
active: [3] 50 µM
inactive: all other assays above

COC(=O)[C@H]1[C@H]2C[C@@H]3c4[nH]c5cc(OC)ccc5c4CCN3C[C@H]2C[C@@H](OC(=O)c2cc(OC)c(OC)c(OC)c2)[C@@H]1OC
active: [2] 42.2 µM | [18] 30.5 µM | [8] 9.75 µM | [10] 49.8 µM | [11] 31.4 µM | [12] 67.4 µM | [19] 42.2 µM | [15] 25.9 µM
inactive: [1] | [4] | [5] | [6] | [7] | [9] | [13] | [16]

CCCC(=O)O
active: [6] 0.0993 µM
not listed: [7] | [17]
inactive: all other assays above

CC(C)NCC(O)c1ccc(O)c(O)c1 (stereo not given)
active: [1] 0.141 µM | [2] 0.2 µM | [18] 0.451 µM | [3] 0.147 µM | [4] 0.238 µM | [11] 0.147 µM | [12] 0.128 µM | [13] 0.156 µM | [14] 0.182 µM | [19] 0.224 µM | [15] 0.0927 µM
inactive: [5] | [6] | [8] | [9] | [10] | [16] | [17]

C=CCc1ccc(OC)c(OC)c1
active: [6] 9.92 µM
inactive: all other assays above

O=C1CCCCC1
active: [6] 0.0727 µM
inactive: all other assays above
